Measurements reported in PubChem BioAssay.
For some assays here: Entries with a potency or affinity are not part of this list. Activity calls are given as the source filed them. Unless noted, the rule behind the calls is not given here.

What was measured:
[1] = antimalarial activity against Dd2 strain (AID 2302;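 active = growth inhibition above 50% at the single 2 µM test dose, taken to imply half-maximal potency below 2 µM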;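 note: 0% = DMSO untreated growth and 100% = chloroquine plus artemisinin killed control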); conditions: P. falciparum Dd2 in RBCs, LDH growth readout, 72 h; at 2 µM; hits give high values
[2] = human hepatoma cell viability loss – ATP luminescence, cytotoxicity control for P. falciparum antimalarial project, primary screen (AID 2303;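 active = inhibition above 50%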;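 note: 0% = DMSO wells and 100% = digitonin-killed cells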); conditions: HepG2 viability, 24-48 h, at 10 µM, hits give high values
[3] = target: L-lactate dehydrogenase (Plasmodium falciparum (isolate CDC / Honduras)) (UniProt Q27743); experiment: PfLDH activity inhibition – cell lysate, 3D7 strain, counter-screen for P. falciparum growth inhibition project (AID 2304);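 note: 0% = vehicle and 100% = reference inhibitor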; conditions: P. falciparum 3D7 crude extract, LDH APAD/NBT absorbance; at 2 µM; hits give high values
[4] = inhibition of 3D7 malaria parasite growth – strain 3D7 (AID 2306);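 note: 0% = DMSO wells and 100% = chloroquine plus artemisinin control wells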; conditions: P. falciparum 3D7 erythrocytic growth, LDH absorbance, 72 h; at 2 µM; hits give high values
[5] = target: Calcium-dependent protein kinase 1 (Plasmodium falciparum (isolate 3D7)) (UniProt P62344); experiment: PfCDPK1 kinase inhibitors, biochemical, TCAMS library (AID 1159585; cut-off not given, nearly all actives have IC50 up to about 0.98 µM;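 note: inhibitors leave more ATP so luminescence rises with inhibition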); conditions: recombinant PfCDPK1, Kinase-Glo ATP depletion luminescence
[6] = target: Plasmodium falciparum protein kinase 6 (PK6, PF3D7_1337100) (UniProt Q8IDW1); experiment: PfPK6 kinase inhibitors, biochemical, TCAMS library (AID 1159586); conditions: recombinant PfPK6, Kinase-Glo ATP depletion luminescence
[7] = target: Protein kinase 7 (PK7), Plasmodium falciparum 3D7 (PF3D7_0213400) (UniProt Q7YTF7); experiment: inhibition of Plasmodium PK7 catalytic activity – biochemical, TCAMS antimalarial set, Kinase-Glo luminescence (AID 1159587); conditions: recombinant PfPK7, Kinase-Glo ATP depletion luminescence
[8] = target: Calcium-dependent protein kinase 4 (Plasmodium falciparum (isolate 3D7)) (UniProt Q8IBS5); experiment: PfCDPK4 kinase inhibitors, biochemical, TCAMS library (AID 1159588; cut-off not given, nearly all actives have IC50 up to about 0.91 µM); conditions: recombinant PfCDPK4, Kinase-Glo ATP depletion luminescence
Chain of Calcium-dependent protein kinase 4 (Plasmodium falciparum (isolate 3D7)) (Q8IBS5 whole entry, looked up): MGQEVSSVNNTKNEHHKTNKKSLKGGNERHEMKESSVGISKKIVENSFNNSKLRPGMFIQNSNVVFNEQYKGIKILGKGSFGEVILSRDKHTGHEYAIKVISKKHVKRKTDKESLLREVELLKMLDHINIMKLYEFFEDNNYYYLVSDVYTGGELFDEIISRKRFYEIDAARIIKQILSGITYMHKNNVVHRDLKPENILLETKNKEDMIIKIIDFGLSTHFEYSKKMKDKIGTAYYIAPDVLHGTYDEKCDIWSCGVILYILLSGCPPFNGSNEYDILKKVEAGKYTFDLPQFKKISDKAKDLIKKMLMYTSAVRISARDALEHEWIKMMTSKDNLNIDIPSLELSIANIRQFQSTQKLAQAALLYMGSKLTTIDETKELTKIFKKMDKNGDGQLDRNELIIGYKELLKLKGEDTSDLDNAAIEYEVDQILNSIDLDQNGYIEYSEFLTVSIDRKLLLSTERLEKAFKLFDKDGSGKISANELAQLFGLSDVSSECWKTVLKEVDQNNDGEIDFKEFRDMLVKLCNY

Chain of Calcium-dependent protein kinase 1 (Plasmodium falciparum (isolate 3D7)) (P62344 whole entry, looked up): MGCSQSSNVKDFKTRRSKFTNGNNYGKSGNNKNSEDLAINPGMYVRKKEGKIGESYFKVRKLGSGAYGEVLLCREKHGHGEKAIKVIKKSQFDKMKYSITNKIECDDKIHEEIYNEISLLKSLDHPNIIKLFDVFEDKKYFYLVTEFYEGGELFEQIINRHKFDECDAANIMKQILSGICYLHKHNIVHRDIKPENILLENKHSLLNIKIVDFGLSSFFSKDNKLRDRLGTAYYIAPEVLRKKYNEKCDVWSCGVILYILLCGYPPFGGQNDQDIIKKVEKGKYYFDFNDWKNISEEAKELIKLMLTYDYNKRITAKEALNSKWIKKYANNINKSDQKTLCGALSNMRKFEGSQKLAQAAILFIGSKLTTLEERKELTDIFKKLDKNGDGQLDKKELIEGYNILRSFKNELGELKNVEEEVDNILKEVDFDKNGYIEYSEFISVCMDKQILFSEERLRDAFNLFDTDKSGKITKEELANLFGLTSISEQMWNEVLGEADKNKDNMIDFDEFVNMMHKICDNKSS
Chain of L-lactate dehydrogenase (Plasmodium falciparum (isolate CDC / Honduras)) (Q27743 whole entry, looked up): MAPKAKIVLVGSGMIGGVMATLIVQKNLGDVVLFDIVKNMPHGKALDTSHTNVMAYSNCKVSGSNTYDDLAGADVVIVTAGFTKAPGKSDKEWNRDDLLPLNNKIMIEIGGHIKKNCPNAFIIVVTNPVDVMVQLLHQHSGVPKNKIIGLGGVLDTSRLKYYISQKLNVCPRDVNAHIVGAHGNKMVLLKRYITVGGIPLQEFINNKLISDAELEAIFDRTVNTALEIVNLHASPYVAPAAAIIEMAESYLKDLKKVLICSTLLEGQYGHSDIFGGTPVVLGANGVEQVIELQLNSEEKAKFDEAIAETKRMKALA
Chain of Plasmodium falciparum protein kinase 6 (PK6, PF3D7_1337100) (Q8IDW1 1-305): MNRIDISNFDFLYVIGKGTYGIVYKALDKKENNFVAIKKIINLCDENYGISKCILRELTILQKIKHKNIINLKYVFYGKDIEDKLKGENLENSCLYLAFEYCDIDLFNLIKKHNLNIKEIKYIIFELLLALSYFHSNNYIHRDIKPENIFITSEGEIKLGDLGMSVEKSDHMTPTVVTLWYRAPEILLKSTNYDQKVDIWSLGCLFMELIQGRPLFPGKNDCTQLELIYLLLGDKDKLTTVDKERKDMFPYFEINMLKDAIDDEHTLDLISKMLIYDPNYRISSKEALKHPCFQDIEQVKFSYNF
Chain of Protein kinase 7 (PK7), Plasmodium falciparum 3D7 (PF3D7_0213400) (Q7YTF7 1-343): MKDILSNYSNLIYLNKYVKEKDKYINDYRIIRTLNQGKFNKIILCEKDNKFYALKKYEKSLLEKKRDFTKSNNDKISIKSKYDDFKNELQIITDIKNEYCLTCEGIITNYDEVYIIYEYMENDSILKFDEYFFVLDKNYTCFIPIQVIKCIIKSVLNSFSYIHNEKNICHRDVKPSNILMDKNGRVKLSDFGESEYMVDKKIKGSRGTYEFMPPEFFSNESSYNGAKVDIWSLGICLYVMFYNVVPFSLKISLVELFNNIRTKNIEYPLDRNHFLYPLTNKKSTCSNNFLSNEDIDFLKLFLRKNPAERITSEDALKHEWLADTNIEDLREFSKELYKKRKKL

O=S(=O)(NCCN1CCCC1)c1cccc(-c2ccc(CNCc3ccc(F)cc3)cc2)c1
active: growth inhibition [4] 104%
inactive: growth inhibition [1] 41% | inhibition [2] 38% | inhibition [3] 6% | outcome [5] | outcome [6] | outcome [7] | outcome [8]

Cc1cc([N+](=O)[O-])ccc1N1CCN(CCCCNC(=O)c2ccc(NC(=O)c3ccc(Cl)cc3)cc2)CC1
active: growth inhibition [4] 92%
inactive: growth inhibition [1] -1% | inhibition [2] 33% | inhibition [3] 2% | outcome [5] | outcome [6] | outcome [7] | outcome [8]

O=C(Nc1ccc(Br)c(C(F)(F)F)c1)c1cccc([N+](=O)[O-])c1
inactive: growth inhibition [1] 3% | inhibition [2] 24% | inhibition [3] -7% | outcome [5] | outcome [6] | outcome [7] | outcome [8]
active: growth inhibition [4] 94%

NC(=O)c1cc2nc(Nc3ccc(F)cc3)nc(NC3CCC3)c2[nH]1
inactive: inhibition [2] 0% | inhibition [3] 3% | outcome [5] | outcome [6] | outcome [7] | outcome [8]
active: growth inhibition [1] 102% | growth inhibition [4] 102%

CCN(CC)CCCC(C)Nc1c2cc(OC)ccc2nc2cc(Cl)c([N+](=O)[O-])cc12 (stereo not given)
active: growth inhibition [1] 89% | growth inhibition [4] 100%
inactive: inhibition [2] 12% | inhibition [3] 2% | outcome [5] | outcome [6] | outcome [7] | outcome [8]

O=C(NCc1ccc(F)cc1)c1cnc(N2CCN(c3ccncc3)CC2)c(Cl)c1
active: growth inhibition [4] 98%
inactive: growth inhibition [1] 44% | inhibition [2] 30% | inhibition [3] 2% | outcome [5] | outcome [6] | outcome [7] | outcome [8]

CCCCCCN1CCCN(Cc2ccc(C(=O)Nc3ccc(Cl)cc3)cc2)CC1
inactive: inhibition [3] 3% | outcome [5] | outcome [6] | outcome [7] | outcome [8]
active: growth inhibition [1] 54% | inhibition [2] 50% | growth inhibition [4] 89%

CCOc1ccc(C(=O)Nc2cc3c(c(C(F)(F)F)c2)CCNC3)cc1Cl
active: growth inhibition [4] 91%
inactive: growth inhibition [1] 1% | inhibition [2] 4% | inhibition [3] -4% | outcome [5] | outcome [6] | outcome [7] | outcome [8]

Cc1cc(-c2ccc(S(=O)(=O)Nc3cc4c(cc3OC(C)C)CCN(C)CC4)cc2)ccc1Cl
active: growth inhibition [4] 90%
inactive: growth inhibition [1] 19% | inhibition [2] 33% | inhibition [3] -1% | outcome [5] | outcome [6] | outcome [7] | outcome [8]

Cc1ncccc1C(=O)Nc1cccc(-c2cccc(-c3nc4ccc(C(F)(F)F)cc4[nH]3)c2)c1
active: growth inhibition [4] 96%
inactive: growth inhibition [1] 30% | inhibition [2] 34% | inhibition [3] 1% | outcome [5] | outcome [6] | outcome [7] | outcome [8]

COc1ccc2nccc([C@@H](O)CN3CCC(NCCc4c[nH]c5ccccc45)CC3)c2c1
inactive: inhibition [2] 0% | inhibition [3] -7% | outcome [5] | outcome [6] | outcome [7] | outcome [8]
active: growth inhibition [1] 77% | growth inhibition [4] 98%

CCCCc1cc(N2CCC(NC(C)=O)C2)nc(Nc2ccc(C)cc2)n1 (stereo not given)
inactive: growth inhibition [1] 1% | inhibition [2] 2% | inhibition [3] -8% | outcome [5] | outcome [6] | outcome [7] | outcome [8]
active: growth inhibition [4] 95%

O=C(NC1CCC1)C1CCN(C(c2ccc(Cl)cc2)c2ccc(Cl)cc2)CC1
active: growth inhibition [1] 70% | growth inhibition [4] 95%
inactive: inhibition [2] 6% | inhibition [3] 8% | outcome [5] | outcome [6] | outcome [7] | outcome [8]

Cc1[nH]c(C)c(-c2ccc(CCc3cccc(C(F)(F)F)c3)nc2)c(=O)c1Cl
active: growth inhibition [1] 97% | growth inhibition [4] 99%
inactive: inhibition [2] 28% | inhibition [3] -2% | outcome [5] | outcome [6] | outcome [7] | outcome [8]

CCCNCc1ccc(-c2ccc(CN(Cc3ccc4c(c3)OCO4)C(=O)[C@H]3CCCO3)cc2)nc1
inactive: growth inhibition [1] 39% | inhibition [2] 18% | inhibition [3] -3% | outcome [5] | outcome [6] | outcome [7] | outcome [8]
active: growth inhibition [4] 90%

CCCC(C)c1cnc2nc(N)nc(N)c2c1C (stereo not given)
active: inhibition [2] 67% | growth inhibition [4] 95%
inactive: growth inhibition [1] 1% | inhibition [3] 3% | outcome [5] | outcome [6] | outcome [7] | outcome [8]

Cc1ccccc1C1CCN(C2CCC(NC(=O)/C=C/c3cc(F)ccc3F)CC2)CC1 (stereo not given)
inactive: growth inhibition [1] 36% | inhibition [2] 47% | inhibition [3] -2% | outcome [5] | outcome [6] | outcome [7] | outcome [8]
active: growth inhibition [4] 85%

NC(=O)c1ccc(-n2cnc3cc(F)ccc32)cc1OCc1ccccc1C(F)(F)F (tested in a mixture with another compound)
inactive: inhibition [3] 3% | outcome [5] | outcome [6] | outcome [7] | outcome [8]
active: growth inhibition [1] 93% | inhibition [2] 55% | growth inhibition [4] 97%

O=C(c1cc2cccc([N+](=O)[O-])c2[nH]1)N1CCC(CCN2CCC(c3c[nH]c4ccccc34)CC2)CC1
active: growth inhibition [4] 89%
inactive: growth inhibition [1] 24% | inhibition [2] 45% | inhibition [3] 1% | outcome [5] | outcome [6] | outcome [7] | outcome [8]

CN(C)CCOC(=O)C1(O)CCC2CC1C2(C)C (stereo not given)
active: growth inhibition [4] 95%
inactive: growth inhibition [1] -5% | inhibition [2] 10% | inhibition [3] -9% | outcome [5] | outcome [6] | outcome [7] | outcome [8]

c1cc(-c2ccc(CNCCCN3CCOCC3)cc2)cc(-c2nc3ccccc3[nH]2)c1
inactive: growth inhibition [1] -1% | inhibition [2] 26% | inhibition [3] -2% | outcome [5] | outcome [6] | outcome [7] | outcome [8]
active: growth inhibition [4] 100%

C[C@H](NC(=O)[C@H](Cc1ccccc1)NC(=O)OC(C)(C)C)C(=O)N[C@@H](CC1CCCCC1)C(O)CN (stereo not given in full)
active: growth inhibition [1] 64% | growth inhibition [4] 96%
inactive: inhibition [2] -4% | inhibition [3] -5% | outcome [5] | outcome [6] | outcome [7] | outcome [8]

CC(=O)Nc1ccc(C(=O)Nc2ccc(-c3cccc(-c4nc5ccccc5[nH]4)c3)cc2)cn1
inactive: inhibition [2] 34% | inhibition [3] 2% | outcome [5] | outcome [6] | outcome [7] | outcome [8]
active: growth inhibition [1] 84% | growth inhibition [4] 99%

COc1cc(NCCCNC(=O)c2cc3c(Cl)cc(Cl)cc3[nH]2)nc2ccccc12
inactive: inhibition [3] -1% | outcome [5] | outcome [6] | outcome [7] | outcome [8]
active: growth inhibition [1] 100% | inhibition [2] 96% | growth inhibition [4] 100%

C[C@@H](Oc1cc(-n2cnc3ccc(NC(=O)NC(C)(C)C)cc32)sc1C(N)=O)c1ccccc1Cl
active: growth inhibition [1] 97% | growth inhibition [4] 95%
inactive: inhibition [2] 28% | inhibition [3] 1% | outcome [5] | outcome [6] | outcome [7] | outcome [8]

COc1ccccc1Cn1ccnc1SCC(=O)Nc1cccc(C(F)(F)F)c1
active: growth inhibition [1] 73% | growth inhibition [4] 86%
inactive: inhibition [2] -6% | inhibition [3] -2% | outcome [5] | outcome [6] | outcome [7] | outcome [8]

Cc1cc(N2CCCC2)nc(Nc2ccc(NC(=O)CC(C)C)cc2)n1
active: growth inhibition [1] 53% | growth inhibition [4] 95%
inactive: inhibition [2] 37% | inhibition [3] -1% | outcome [5] | outcome [6] | outcome [7] | outcome [8]

CCn1c(-c2nc(-c3ccc4c(c3)OCO4)cnc2N)nc2cnccc21
inactive: inhibition [3] -7% | outcome [5] | outcome [6] | outcome [7] | outcome [8]
active: growth inhibition [1] 98% | inhibition [2] 94% | growth inhibition [4] 100%

Cc1cc(NC(=O)Nc2ccc(Cl)cc2F)c2ccccc2n1
active: growth inhibition [1] 71% | growth inhibition [4] 100%
inactive: inhibition [2] 10% | inhibition [3] 2% | outcome [5] | outcome [6] | outcome [7] | outcome [8]

CC1(C)CC(NC(=O)NC2CCN(Cc3ccccc3)CC2)CC(C)(CNC(=O)NC2CCN(Cc3ccccc3)CC2)C1 (stereo not given)
inactive: growth inhibition [1] 2% | inhibition [2] 10% | inhibition [3] 5% | outcome [5] | outcome [6] | outcome [7] | outcome [8]
active: growth inhibition [4] 93%

CCCCCC(=O)N1CCOC(CCN2CCc3c(c4ccccc4n3C)C2)(c2ccc(Cl)c(Cl)c2)C1 (stereo not given)
active: growth inhibition [1] 80% | growth inhibition [4] 95%
inactive: inhibition [2] 24% | inhibition [3] 1% | outcome [5] | outcome [6] | outcome [7] | outcome [8]

Fc1cccc(-c2ccc3c(c2)CC(NCc2c[nH]c4cnccc24)C3)c1 (stereo not given)
active: growth inhibition [1] 68% | growth inhibition [4] 100%
inactive: inhibition [2] 24% | inhibition [3] -1% | outcome [5] | outcome [6] | outcome [7] | outcome [8]

Cc1noc(-c2ccc3c(c2)CCN(CCC2CCC(NC(=O)/C=C/c4ccc(F)cc4)CC2)CC3)n1 (stereo not given)
active: growth inhibition [4] 91%
inactive: growth inhibition [1] 39% | inhibition [2] 44% | inhibition [3] 3% | outcome [5] | outcome [6] | outcome [7] | outcome [8]

Cc1nnc2c(NC(=O)NC(C)C)cc3cc(-c4ccc(CN5CCCCC5)cc4)ccc3n12
inactive: growth inhibition [1] 8% | inhibition [3] 1% | outcome [5] | outcome [6] | outcome [7] | outcome [8]
active: inhibition [2] 70% | growth inhibition [4] 87%

c1cn(-c2ccc(CNc3nccc(Nc4ccc(OCCN5CCOCC5)cc4)n3)cc2)cn1
inactive: growth inhibition [1] 3% | inhibition [2] 2% | inhibition [3] -2% | outcome [5] | outcome [6] | outcome [7] | outcome [8]
active: growth inhibition [4] 100%

COc1ccc(F)cc1-c1cccc(CNC2CCN(CC3Cn4c(=O)ccc5ccc(F)c3c54)CC2)c1 (stereo not given)
active: growth inhibition [4] 100%
inactive: growth inhibition [1] 27% | inhibition [2] 46% | inhibition [3] 1% | outcome [5] | outcome [6] | outcome [7] | outcome [8]

COc1ccc(Nc2nc(NCc3cccnc3)cc(-c3ccc(OC)cc3)n2)cc1
inactive: growth inhibition [1] 16% | inhibition [2] -2% | inhibition [3] 3% | outcome [5] | outcome [6] | outcome [7] | outcome [8]
active: growth inhibition [4] 89%

CCCCn1c(SC(C)C)nc2c(c1=O)C1(CCCCC1)Cc1ccccc1-2
active: growth inhibition [1] 60% | growth inhibition [4] 99%
inactive: inhibition [2] 1% | inhibition [3] -2% | outcome [5] | outcome [6] | outcome [7] | outcome [8]

Fc1cccc(COc2ccc(Nc3ncnc4sc(C#Cc5ncc[nH]5)cc34)cc2Cl)c1
active: growth inhibition [1] 95% | inhibition [2] 55% | growth inhibition [4] 100%
inactive: inhibition [3] -3% | outcome [5] | outcome [6] | outcome [7] | outcome [8]

COc1cc(C(=O)NC2CCN(Cc3ccccc3)CC2)ccc1-c1nc2c(Cl)cc(C(F)(F)F)cc2[nH]1
active: growth inhibition [1] 56% | growth inhibition [4] 103%
inactive: inhibition [2] 7% | inhibition [3] 1% | outcome [5] | outcome [6] | outcome [7] | outcome [8]
